Test results taken from PubChem BioAssay AID1822 (The Scripps Research Institute Molecular Screening Center, 2009).
The whole screen tested about 290,000 compounds, of which about 3,500 (1.2%) were called active. This excerpt belongs to a sample that is enriched for actives. A number with no mark means an inactive call.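 The calls were made as follows: active = inhibition above the campaign mean inhibition over all tested compounds plus 3 SD (cut at about 28% in these data); inactive = the rest.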

system: M18 aspartyl aminopeptidase (Plasmodium falciparum 3D7); test: inhibition of P. falciparum M18 aminopeptidase – biochemical, QFRET, recombinant enzyme, primary screen (AID 1822); details: recombinant PfM18AAP, H-Glu-NHMec fluorogenic cleavage; at 7.35 µM; active compounds read high;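 also: 0% = plate median of test compound wells and 100% = 2 mM ZnCl2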

| Structure (SMILES) | inhibition |
| --- | --- |
| CCc1c(C)sc(NC(=O)c2cccs2)c1C(N)=O | -38.8% |
| Cc1ccc(N(C(=O)c2snc(C(N)=O)c2N)C(C(=O)NCC2CCCO2)c2c[nH]c3ccccc23)cc1 (configuration not stated) | 2.71% |
| Cc1c(C)c2ccc(OCC(=O)N3CCC(C(=O)O)CC3)c(C)c2oc1=O | 3.02% |
| Cc1ccnc(-n2sc3ccccc3c2=O)n1 | 42% (active) |
| CCOC(=O)c1cccc(NC(=O)CCc2nnc3ccc(N4CCOCC4)nn23)c1 | -1.08% |
| COc1cccc(N(C(=O)CNC(=O)c2ccco2)C(C(=O)NC2CCCCC2)c2cccnc2)c1 (configuration not stated) | 9.7% |
| COc1ccc(N2CCN(C(=O)Cn3cnc4sc(C)c(S(=O)(=O)N5CCOCC5)c4c3=O)CC2)cc1 | 2.52% |
| Cc1c(Cl)cccc1NC(=O)[C@@]1(CC(=O)O)CC(/C=C/c2ccccc2)=NO1 | -3.65% |
| COc1ccc(OCc2nnc3n2N=C(c2ccccc2)C(CC(=O)O)S3)cc1 (configuration not stated) | 33.1% (active) |
| COc1ccc(OC)c(/C(C)=N\NC(=O)c2cc3cc(Cl)ccc3n2C)c1 | 3.86% |
| O=c1c2cc(-c3ccccc3)sc2nc2n1N=C(c1cccs1)CS2 | 6.06% |
| COc1ccccc1C(=O)N(C1=NC(C)CS1)c1ccc(Cl)cc1 (configuration not stated) | -8.55% |
| O=C(COC(=O)c1ccc(N2CCCC2=O)cc1)c1ccc(OC(F)F)cc1 | 0.74% |
| Cc1ccc(C)c(N2CCN(C(=O)CCCCCn3c(=S)[nH]c4ccc(N5CCOCC5)cc4c3=O)CC2)c1 | 5.1% |
| CC(=O)Nc1ccc(NC(=O)CC2CCCC2)cc1 | -1.31% |
| CCOc1cc(/C=N/NC(=O)CN2CCCCC2)ccc1O | -2.78% |
| CCOc1ccc(C2C3=C(CCCC3=O)N(CC(=O)O)C3=C2C(=O)CCC3)cc1 | 32.6% (active) |
| c1ccc(-c2ccc3c(c2)NC(C2Nc4cc(-c5ccccc5)ccc4O2)O3)cc1 (configuration not stated) | 42.1% (active) |
| CCn1nc(C)c(CNC(=O)C2CCC(=O)N(Cc3cccc(F)c3)C2)c1C (configuration not stated) | -1.99% |
| CCn1c(SCC(=O)NNC(=O)c2ccc(OC)cc2)nnc1C(C)C | 4.07% |
| COc1cccc(/C=N/Nc2ccc(Cl)nn2)c1 | 18.6% |
| COc1ccc(N(Cc2cc3ccc(C)cc3[nH]c2=O)S(=O)(=O)c2ccccc2)cc1 | 6.49% |
| Cc1ccsc1/C=N/NC(=O)Cc1cc(=O)[nH][nH]1 | 1.38% |
| CCC(C)C(NC(=O)C1CCC(=O)N1C(=O)OCc1ccccc1)C(=O)NC(C(=O)N1CCCC1C(N)=O)C(C)CC (configuration not stated) | 1.63% |
| CN1CCN(CCCCOc2ccccc2-c2ccccc2)CC1 | 2.29% |

| Structure (SMILES) | inhibition |
| --- | --- |
| Cc1cccc(C(=O)Nc2ccc(C(=O)N/N=C/c3cccc(C)n3)cc2)c1 | -3.2% |
| Oc1ccc(-c2onc3ccc(Cl)cc23)cc1 | 1.68% |
| Cc1cc(OC(=O)c2ccccc2Cl)ccc1N1C(=O)CCC1=O | 3.74% |
| Cc1cc(C)nc(NS(=O)(=O)c2ccc(N3C(=O)C4CCCCC4C3=O)cc2)n1 (configuration not stated) | -7.47% |
| COc1ccc(NC(=O)COc2ccc(C(=O)c3ccc(F)cc3)cc2)cc1S(N)(=O)=O | -0.83% |
| CCOC(=O)N1CCN(S(=O)(=O)c2ccc(Br)cc2)CC1 | -5.88% |
| COc1ccc(C(=O)CCC(=O)Nc2ccc(Cl)cc2)cc1 | -1.71% |
| NC(=S)N/N=C/c1coc2cc(Cl)ccc2c1=O | 50.2% (active) |
| COC(=O)c1cc(NS(=O)(=O)c2ccc3c(c2)c(=O)n(C)c(=O)n3C)cc(C(=O)OC)c1 | 7.75% |
| N#Cc1ccc(C(c2nnnn2CCc2ccccc2)N2CCCCCC2)cc1 (configuration not stated) | -9.05% |
| O=C(N/N=C/c1ccc(O)c(O)c1)C1c2ccccc2Oc2ccccc21 | 66.5% (active) |
| COc1ccc(CCNC(=O)c2ccc(CS(=O)(=O)c3ccc(Br)cc3)o2)cc1OC | -0.17% |
| CC(C)Cn1c(N2CCN(C(=O)/C=C/c3ccccc3)CC2)nc2ccccc21 | 2% |
| Cc1ccccc1OCCOc1ccc([N+](=O)[O-])cc1/C=N/n1cnnc1 | 6.71% |
| O=S(=O)(c1ccc(-c2ccno2)s1)N1CCCCC1 | 11% |
| Cc1cc(C(=O)N/N=C/c2ccc(O)c([N+](=O)[O-])c2)c(C)n1-c1ccc(F)cc1 | 1.56% |
| CC1CCN(C(=S)c2ccc(-c3ccc(Cl)cc3Cl)o2)CC1 | 4.16% |
| COc1cccc(/C=N/Nc2cc(C)nc(-c3ccccc3O)n2)c1O | 52.7% (active) |
| CCOC(=O)c1c(NC(=S)NC(=O)c2ccco2)sc2c1CCCC2 | 6.75% |
| O=C(O)CCn1c(Cc2ccccc2)nc2ccccc21 | -1.96% |
| CC1CCN(S(=O)(=O)c2ccc3c(ccn3CC(=O)O)c2)CC1 | 4.44% |
| O=C1C=CC(=O)N1c1ccc(N2CCCCC2)cc1 | 35.3% (active) |
| COc1ccccc1-c1nnc(SCC(=O)Nc2cc(C)on2)o1 | 39.2% (active) |
| COc1cccc(CC(=O)Nc2nc(-c3ccc(OC)c(OC)c3)cs2)c1 | -8.12% |
| O=C(CSc1ncn[nH]1)NCc1ccc2c(c1)OCO2 | 5.91% |

| Structure (SMILES) | inhibition |
| --- | --- |
| COc1cc(C(=S)N2CCOCC2)cc(OC)c1OC(=O)c1cc([N+](=O)[O-])cc([N+](=O)[O-])c1 | 8.8% |
| Cc1ccc(N2C(=O)C3C4C=CC(CC4)C3C2=O)cc1Br (configuration not stated) | -1.4% |
| CCN(C(=O)CSc1ncn[nH]1)c1cccc2ccccc12 | 19% |
| Cc1ccccc1N1CCN(CC(=O)NCc2ccc(Cl)cc2)CC1 | 4.87% |
| O=C(CCC1CCN(C(=O)c2cccc(Cl)c2F)CC1)Nc1ccccc1 | 4.45% |
| COc1cc(CNCc2ccc3c(c2)OCO3)c([N+](=O)[O-])cc1OC | 13.5% |
| O=C(CSC1=Nc2ccccc2C2=NC(CC(=O)NCc3ccco3)C(=O)N12)NCc1ccco1 (configuration not stated) | 7.17% |
| CN(Cc1ccccc1)CC(O)COc1ccc(CNCc2cc3ccccc3s2)cc1 (configuration not stated) | -3.49% |
| CCC(CC)c1nnc(NC(=O)/C=C/c2ccco2)s1 | 2.71% |
| O=C(O)CC(CC(=O)N1CCOCC1)c1ccccc1 (configuration not stated) | -1.93% |
| CCn1c(SCC(=O)N/N=C/c2ccncc2)nc2ccccc21 | -5.49% |
| COc1ccc(CCNC(=O)CN2C(=O)COc3ccc(S(=O)(=O)N4CCCC4)cc32)cc1OC | 0.73% |
| Clc1cc(-c2ccc(/C=N/n3cnnc3)o2)ccc1Br | -0.09% |
| Cc1ccc2c(c1)c1ncnc(N3CCc4ccccc4C3)c1n2C | -0.51% |
| O=C(CSc1ncn[nH]1)Nc1nsc(-c2ccccc2)n1 | 34.3% (active) |
| O=C(Nc1cc(N2CCOCC2)ncn1)NC1(C(F)(F)F)Oc2ccc(Cl)cc2O1 (configuration not stated) | 89.4% (active) |
| O=c1cc(Cl)c2ccccc2n1-c1ccccc1 | 1.05% |
| Cc1ccc(OCC(=O)Nc2ccc(NC(=O)c3cccs3)cc2)c(C)c1 | 2.4% |
| Nc1ccc2nc3c(=O)[nH]c(=S)[nH]c3nc2c1 | 28.9% (active) |
| Cc1cccn2c(=O)c3cc(C(=O)NCCN4CCOCC4)c(=N)n(Cc4cccnc4)c3nc12 | 7.09% |
| Cc1cc2ccccc2n1CCC(=O)O | 10.5% |
| O=C(C[n+]1ccc2c(c1)nnn2-c1ccccc1)c1ccc(Cl)cc1 | 0% |
| C=CCc1cccc(/C=N/NC(=O)COc2ccc(-n3cnnn3)cc2)c1O | 11.8% |
| COC(=O)c1c(C)oc2ccc(N(C(=O)Oc3ccccc3)S(=O)(=O)c3ccccc3)cc12 | -12.4% |
| CN(C)c1ccc(-c2nnc(-c3cccnc3)o2)cc1 | 10.3% |

| Structure (SMILES) | inhibition |
| --- | --- |
| COc1ccc([N+](=O)[O-])cc1-c1nc2ccccc2nc1-c1ccccc1 | 0.66% |
| Cc1ccc(S(=O)(=O)NNC(=O)/C=C/c2cccc(F)c2)cc1 | 12.8% |
| O=c1c(/C=N/O)coc2ccc(Cl)cc12 | 8.13% |
| CN(C(=O)CC1C(=O)NCCN1Cc1ccc(F)cc1Cl)C1CCCCC1 (configuration not stated) | -5.56% |
| Cc1cc(=O)[nH]c(SCC(N)=O)c1C#N | 6.8% |
| O=C(NCc1cccnc1)C12CC3CC(CC(C3)C1)C2 | -7.72% |
| COc1c(O)ccc2c1CN1CCc3cc4c(cc3C1C2)OCO4 (configuration not stated) | 42.2% (active) |
| O=[N+]([O-])c1ccc(N=Cc2c(O)ccc3ccccc23)cc1 | -0.85% |
| CCN(CC)c1ccc(/C=N/Nc2nc(C)cc(C)n2)c(O)c1 | 50.9% (active) |
| CSc1ccc(CNC(=O)c2ccc(NC(=O)C3=CSCCO3)cc2)cc1 | 6.37% |
| O=C(CSC1=NCCS1)Nc1nc(-c2ccccc2)cs1 | 4.17% |
| Cc1ccsc1/C=N/Nc1ccc(Cl)nn1 | 38.9% (active) |
| Cn1c(SCC(=O)N/N=C/c2ccc(O)c(O)c2)nc2ccccc21 | 61.1% (active) |
| O=C(Nn1c(-c2ccccc2)nc2ccccc2c1=O)c1ccc([N+](=O)[O-])cc1 | -0.32% |
| Cc1nc2ccc(S(=O)(=O)NC(C(=O)N3CCCCCC3)C(C)C)cc2s1 (configuration not stated) | -0.39% |
| FC(F)(F)C1CCCN(c2nsc3ccccc23)C1 (configuration not stated) | 76.9% (active) |
| O=C(CCN1CCN(C/C=C/c2ccccc2)CC1)Nc1ccccc1Cl | -14.5% |
| C/C(=N\NC(=O)c1ccoc1C)c1ccccc1O | 31.6% (active) |
| CCOC(=O)NNc1cc(C(F)(F)F)ccn1 | 49.5% (active) |
| O=C(N/N=C/c1ccco1)c1ccc(C(=O)N/N=C/c2ccco2)o1 | 6.04% |
| Cc1cc(F)ccc1N1CCC(N2CCN(C)C(CCO)C2)CC1 (configuration not stated) | -5.24% |
| COc1ccc(/C=N/Nc2nc3ccccc3o2)cc1OC | 56.5% (active) |
